Source: the supplement of paper PMC11732987, “Enantioselective OTUD7B fragment discovery through chemoproteomics screening and high-throughput optimisation” (Communications Chemistry, 2025)

Experiments:
Assay in all cases: log2 ratio of Biotin-Ahx-Ub-VS probe labelling (fragment/DMSO); higher = less target engagement (more negative = stronger competition), active = hit call of the paper (q ≤ 0.05, log2 ratio ≤ -1)
Conditions in all cases: compound concentration: 200 uM; treatment time: 3 h
USP34 = USP34 (UniProt Q70CQ2)
Outline: (§1)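 Triplicate samples of HEK293T lysate, 495 µg each, received fragment at 200 µM or vehicle for 3 h, followed by Biotin-Ahx-Ub-VS (0.5 µM final) for 1 h. After NeutrAvidin enrichment of labelled DUBs and LysC/trypsin digestion, peptides were run by diaPASEF LC-MS/MS. The values are average log2 fragment/vehicle ratios from global-median-normalised Spectronaut label-free quantities, tested by unpaired t-test on proteins having ≥2 unique peptides.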

USP36 = target: T1, USP36 (UniProt Q9P275)
T1 sequence (whole entry): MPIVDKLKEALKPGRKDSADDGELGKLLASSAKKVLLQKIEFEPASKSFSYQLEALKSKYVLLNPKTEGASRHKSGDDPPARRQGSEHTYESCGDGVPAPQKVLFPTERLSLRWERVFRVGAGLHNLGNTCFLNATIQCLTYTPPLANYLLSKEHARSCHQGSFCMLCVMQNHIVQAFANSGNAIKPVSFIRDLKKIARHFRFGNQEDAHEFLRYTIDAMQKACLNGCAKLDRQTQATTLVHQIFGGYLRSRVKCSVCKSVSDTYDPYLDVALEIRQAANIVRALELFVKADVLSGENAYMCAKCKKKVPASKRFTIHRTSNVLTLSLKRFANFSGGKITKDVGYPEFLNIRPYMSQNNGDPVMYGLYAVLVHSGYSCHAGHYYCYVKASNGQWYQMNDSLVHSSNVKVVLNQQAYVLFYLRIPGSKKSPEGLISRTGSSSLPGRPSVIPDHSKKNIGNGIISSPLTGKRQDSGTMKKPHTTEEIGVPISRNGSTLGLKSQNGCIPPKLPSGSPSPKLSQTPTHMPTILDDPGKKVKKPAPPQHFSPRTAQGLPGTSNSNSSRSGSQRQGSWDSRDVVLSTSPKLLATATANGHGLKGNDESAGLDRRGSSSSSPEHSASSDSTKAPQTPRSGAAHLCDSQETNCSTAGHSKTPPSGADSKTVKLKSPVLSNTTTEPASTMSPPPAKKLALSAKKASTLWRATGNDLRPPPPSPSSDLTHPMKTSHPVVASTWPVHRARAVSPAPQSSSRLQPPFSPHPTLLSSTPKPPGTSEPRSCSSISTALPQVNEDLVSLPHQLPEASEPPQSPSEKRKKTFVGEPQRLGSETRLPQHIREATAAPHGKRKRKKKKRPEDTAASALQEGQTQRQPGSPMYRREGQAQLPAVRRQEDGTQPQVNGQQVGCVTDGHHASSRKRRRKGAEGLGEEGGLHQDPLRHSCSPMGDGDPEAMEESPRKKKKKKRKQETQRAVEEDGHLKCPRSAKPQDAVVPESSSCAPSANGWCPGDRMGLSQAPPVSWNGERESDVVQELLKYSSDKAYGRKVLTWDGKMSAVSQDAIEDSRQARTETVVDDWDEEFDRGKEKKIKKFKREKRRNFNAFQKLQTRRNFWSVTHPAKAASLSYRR
Outline: as §1

USP38 = target: T2, USP38 (UniProt Q8NB14)
T2 sequence (whole entry): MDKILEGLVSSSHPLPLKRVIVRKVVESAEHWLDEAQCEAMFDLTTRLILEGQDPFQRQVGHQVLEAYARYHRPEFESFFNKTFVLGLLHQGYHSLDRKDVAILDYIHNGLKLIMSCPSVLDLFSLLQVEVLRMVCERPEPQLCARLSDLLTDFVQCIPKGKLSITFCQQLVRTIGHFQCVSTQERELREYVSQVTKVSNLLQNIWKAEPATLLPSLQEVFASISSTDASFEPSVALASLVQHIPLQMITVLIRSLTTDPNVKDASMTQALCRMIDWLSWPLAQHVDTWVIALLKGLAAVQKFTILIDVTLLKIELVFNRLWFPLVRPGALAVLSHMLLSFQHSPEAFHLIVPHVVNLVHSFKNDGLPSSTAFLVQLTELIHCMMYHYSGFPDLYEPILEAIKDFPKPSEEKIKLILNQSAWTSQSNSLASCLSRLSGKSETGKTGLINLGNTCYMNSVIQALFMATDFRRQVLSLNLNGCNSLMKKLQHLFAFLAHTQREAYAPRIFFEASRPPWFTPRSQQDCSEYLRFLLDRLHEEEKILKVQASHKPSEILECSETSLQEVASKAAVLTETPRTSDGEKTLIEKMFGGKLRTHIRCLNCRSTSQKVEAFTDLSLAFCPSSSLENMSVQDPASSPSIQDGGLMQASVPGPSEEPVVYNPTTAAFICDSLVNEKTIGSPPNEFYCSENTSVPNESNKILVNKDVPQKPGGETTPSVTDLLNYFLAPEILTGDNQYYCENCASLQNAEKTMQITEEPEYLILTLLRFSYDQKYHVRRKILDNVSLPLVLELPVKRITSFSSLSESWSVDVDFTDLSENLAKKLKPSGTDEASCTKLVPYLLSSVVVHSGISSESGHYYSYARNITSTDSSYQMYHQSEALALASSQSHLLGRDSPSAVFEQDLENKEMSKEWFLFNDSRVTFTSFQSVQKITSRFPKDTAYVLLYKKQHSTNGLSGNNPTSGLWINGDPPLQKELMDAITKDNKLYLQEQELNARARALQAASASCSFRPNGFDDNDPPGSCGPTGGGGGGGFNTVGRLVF
Outline: as §1

USP39 = target: T3, USP39 (UniProt Q53GS9)
T3 sequence (whole entry): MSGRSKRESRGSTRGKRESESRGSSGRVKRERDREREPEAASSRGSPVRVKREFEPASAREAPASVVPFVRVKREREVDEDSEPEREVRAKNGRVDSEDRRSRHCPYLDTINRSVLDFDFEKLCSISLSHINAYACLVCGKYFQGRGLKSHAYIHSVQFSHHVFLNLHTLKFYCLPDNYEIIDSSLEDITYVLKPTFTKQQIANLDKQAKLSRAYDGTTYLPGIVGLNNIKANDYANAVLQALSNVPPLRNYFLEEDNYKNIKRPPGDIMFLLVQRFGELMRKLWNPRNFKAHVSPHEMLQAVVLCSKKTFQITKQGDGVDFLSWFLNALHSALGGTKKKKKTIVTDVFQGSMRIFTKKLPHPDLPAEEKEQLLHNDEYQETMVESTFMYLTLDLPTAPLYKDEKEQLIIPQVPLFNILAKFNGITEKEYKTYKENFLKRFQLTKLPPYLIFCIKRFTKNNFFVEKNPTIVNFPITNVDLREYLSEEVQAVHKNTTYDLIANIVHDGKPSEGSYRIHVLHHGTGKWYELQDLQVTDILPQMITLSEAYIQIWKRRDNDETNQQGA
Outline: as §1

USP4 = target: T4, USP4 (UniProt Q13107)
T4 sequence (whole entry): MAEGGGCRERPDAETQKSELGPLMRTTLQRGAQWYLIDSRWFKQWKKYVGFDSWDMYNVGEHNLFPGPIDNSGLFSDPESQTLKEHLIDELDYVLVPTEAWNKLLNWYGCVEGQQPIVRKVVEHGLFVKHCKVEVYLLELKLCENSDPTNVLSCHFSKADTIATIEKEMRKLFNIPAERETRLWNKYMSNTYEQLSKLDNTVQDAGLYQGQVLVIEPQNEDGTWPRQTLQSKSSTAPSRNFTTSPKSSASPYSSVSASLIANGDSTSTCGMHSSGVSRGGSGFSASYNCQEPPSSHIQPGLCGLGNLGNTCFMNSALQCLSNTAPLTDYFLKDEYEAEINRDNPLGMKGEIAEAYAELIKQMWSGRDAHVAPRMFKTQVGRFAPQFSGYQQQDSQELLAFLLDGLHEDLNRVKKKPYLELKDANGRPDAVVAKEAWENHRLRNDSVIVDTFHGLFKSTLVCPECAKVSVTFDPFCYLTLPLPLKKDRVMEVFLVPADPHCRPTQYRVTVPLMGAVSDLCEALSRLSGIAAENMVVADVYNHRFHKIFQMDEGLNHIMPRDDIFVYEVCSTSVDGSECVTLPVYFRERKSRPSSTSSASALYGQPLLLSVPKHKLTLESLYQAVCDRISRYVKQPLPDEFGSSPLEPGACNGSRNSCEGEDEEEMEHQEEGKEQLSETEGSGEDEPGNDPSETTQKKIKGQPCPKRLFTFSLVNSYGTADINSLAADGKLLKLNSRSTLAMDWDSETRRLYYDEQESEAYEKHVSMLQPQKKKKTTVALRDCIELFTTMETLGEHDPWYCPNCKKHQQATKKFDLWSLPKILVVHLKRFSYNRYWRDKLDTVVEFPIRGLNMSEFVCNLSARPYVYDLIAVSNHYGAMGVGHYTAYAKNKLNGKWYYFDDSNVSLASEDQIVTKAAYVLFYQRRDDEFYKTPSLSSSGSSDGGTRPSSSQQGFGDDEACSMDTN
Outline: as §1

Measured: log2 ratio of Biotin-Ahx-Ub-VS probe labelling

USP34, sequence (Q70CQ2 whole entry, the tested form may be a part): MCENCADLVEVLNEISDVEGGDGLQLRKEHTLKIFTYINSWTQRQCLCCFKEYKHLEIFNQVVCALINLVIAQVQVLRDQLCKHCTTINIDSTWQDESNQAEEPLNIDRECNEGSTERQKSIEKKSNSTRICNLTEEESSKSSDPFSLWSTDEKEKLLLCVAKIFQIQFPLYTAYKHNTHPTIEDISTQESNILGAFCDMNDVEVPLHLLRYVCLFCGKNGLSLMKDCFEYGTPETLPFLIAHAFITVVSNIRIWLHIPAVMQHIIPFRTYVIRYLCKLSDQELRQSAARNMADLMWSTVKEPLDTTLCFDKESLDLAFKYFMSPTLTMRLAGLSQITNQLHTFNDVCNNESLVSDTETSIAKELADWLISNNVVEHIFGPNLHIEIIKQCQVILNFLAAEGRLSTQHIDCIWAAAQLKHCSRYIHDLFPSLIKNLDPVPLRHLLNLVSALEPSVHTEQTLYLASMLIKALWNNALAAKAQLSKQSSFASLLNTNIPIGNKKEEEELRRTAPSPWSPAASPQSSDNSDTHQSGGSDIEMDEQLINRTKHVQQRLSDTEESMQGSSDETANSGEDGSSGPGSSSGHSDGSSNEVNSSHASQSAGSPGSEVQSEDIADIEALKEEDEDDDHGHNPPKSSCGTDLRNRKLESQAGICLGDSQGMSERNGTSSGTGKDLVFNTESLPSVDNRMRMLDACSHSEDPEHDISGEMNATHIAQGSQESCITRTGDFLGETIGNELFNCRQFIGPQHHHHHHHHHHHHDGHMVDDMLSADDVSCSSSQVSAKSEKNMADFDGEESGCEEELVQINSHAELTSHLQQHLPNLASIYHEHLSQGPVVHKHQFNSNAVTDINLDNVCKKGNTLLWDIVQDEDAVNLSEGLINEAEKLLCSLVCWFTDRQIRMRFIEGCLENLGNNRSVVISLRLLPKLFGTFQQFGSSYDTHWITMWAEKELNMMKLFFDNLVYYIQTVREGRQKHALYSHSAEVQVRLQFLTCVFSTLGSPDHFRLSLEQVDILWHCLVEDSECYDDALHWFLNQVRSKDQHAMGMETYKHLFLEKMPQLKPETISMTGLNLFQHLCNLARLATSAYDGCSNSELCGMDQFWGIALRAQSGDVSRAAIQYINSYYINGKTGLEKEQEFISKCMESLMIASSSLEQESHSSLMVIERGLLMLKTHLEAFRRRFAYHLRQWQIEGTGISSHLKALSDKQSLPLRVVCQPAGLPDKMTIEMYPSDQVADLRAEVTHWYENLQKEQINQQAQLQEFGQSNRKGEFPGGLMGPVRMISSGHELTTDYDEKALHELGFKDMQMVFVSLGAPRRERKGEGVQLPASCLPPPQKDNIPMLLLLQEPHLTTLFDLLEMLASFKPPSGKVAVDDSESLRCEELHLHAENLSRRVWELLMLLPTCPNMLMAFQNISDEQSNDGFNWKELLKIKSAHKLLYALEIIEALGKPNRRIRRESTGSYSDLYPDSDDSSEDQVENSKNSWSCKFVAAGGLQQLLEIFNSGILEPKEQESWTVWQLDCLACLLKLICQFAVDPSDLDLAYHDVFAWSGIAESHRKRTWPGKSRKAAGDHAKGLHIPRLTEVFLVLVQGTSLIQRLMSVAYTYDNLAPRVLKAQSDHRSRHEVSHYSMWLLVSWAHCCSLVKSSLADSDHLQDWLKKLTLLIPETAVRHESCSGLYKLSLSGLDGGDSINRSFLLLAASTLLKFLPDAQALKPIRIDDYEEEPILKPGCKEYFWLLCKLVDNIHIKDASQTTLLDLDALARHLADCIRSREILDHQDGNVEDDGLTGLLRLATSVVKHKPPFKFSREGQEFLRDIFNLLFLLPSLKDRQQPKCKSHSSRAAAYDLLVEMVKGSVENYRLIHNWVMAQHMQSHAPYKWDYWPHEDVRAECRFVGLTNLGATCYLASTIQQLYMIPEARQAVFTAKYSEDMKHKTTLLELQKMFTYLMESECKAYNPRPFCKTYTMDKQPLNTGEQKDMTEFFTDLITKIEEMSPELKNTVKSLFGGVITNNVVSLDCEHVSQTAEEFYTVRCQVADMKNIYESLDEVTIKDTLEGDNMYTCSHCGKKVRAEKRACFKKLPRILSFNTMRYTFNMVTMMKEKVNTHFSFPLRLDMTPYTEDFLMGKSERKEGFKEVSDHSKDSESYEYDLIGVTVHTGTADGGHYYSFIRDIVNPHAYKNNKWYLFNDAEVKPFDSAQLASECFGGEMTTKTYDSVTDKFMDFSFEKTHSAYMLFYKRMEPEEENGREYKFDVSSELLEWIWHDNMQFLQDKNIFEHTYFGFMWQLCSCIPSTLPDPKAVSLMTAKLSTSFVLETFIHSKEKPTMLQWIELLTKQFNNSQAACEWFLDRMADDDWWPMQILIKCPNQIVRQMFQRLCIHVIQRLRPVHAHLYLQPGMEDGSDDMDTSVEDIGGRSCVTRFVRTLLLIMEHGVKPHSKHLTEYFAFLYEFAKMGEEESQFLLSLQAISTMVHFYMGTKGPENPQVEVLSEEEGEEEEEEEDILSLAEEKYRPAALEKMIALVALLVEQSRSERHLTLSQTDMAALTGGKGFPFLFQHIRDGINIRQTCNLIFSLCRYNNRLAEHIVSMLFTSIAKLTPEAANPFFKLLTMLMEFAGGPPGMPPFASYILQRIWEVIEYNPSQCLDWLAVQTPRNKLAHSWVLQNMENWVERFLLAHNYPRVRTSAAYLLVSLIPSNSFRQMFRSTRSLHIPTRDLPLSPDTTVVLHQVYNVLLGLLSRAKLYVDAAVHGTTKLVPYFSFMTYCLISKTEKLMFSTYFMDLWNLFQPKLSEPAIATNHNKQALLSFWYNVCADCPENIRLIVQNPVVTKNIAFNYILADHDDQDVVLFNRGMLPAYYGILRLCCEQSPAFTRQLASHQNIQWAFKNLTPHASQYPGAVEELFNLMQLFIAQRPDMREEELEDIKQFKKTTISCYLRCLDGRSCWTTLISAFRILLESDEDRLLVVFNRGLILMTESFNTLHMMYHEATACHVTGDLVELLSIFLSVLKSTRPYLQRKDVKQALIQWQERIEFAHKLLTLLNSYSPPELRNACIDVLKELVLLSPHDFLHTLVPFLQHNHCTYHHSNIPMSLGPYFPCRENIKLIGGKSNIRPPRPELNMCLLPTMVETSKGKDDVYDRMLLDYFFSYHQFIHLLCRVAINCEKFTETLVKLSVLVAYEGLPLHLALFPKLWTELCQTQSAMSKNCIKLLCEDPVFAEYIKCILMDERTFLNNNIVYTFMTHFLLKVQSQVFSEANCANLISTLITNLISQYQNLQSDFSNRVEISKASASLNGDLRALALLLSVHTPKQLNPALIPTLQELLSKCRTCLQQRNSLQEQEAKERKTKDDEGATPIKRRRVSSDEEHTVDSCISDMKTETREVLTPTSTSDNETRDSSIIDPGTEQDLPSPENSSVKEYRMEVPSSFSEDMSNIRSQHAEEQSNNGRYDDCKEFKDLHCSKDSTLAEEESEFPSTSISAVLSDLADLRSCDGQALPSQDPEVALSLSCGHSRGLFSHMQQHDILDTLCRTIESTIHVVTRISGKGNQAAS

CCC(NC(=O)CCl)c1ccc(Cl)cc1 (stereo not given)
inactive: USP34 -0.142 | USP36 -0.231 | USP38 0.0692 | USP39 0.0269 | USP4 0.0111
